# Tests used:
# Assay in all cases: DAPPL (digital affinity profiling via proximity ligation, sequencing); 10 mM Tris-HCl pH 7.5, 50 mM NaCl, 1 mM DTT, 4% glycerol, room temperature, 30 min; GST-TFs on glutathione beads, 16-mer random dsDNA library, 0.1% formaldehyde crosslink after washing; high values mean tight binding
# [1] = biological target: T1, FEV (Homo sapiens, UniProt Q99581 1-238); settings: protein: recombinant; tags: N-terminal GST; dsDNA, one strand shown
# T1 sequence: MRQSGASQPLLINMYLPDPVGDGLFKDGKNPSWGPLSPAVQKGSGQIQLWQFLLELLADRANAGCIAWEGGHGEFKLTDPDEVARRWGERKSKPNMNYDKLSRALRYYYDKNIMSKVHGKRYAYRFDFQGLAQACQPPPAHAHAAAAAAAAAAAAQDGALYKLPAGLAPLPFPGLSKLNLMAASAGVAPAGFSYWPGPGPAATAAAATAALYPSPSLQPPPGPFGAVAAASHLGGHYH
# Summary of the method: (§1)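 The binding signal reported is, for every hexamer, its read frequency for a factor over its read frequency for the tag-only sample. Reads came from pools of yeast-expressed, GST-fused human transcription factors on glutathione beads, barcoded with DNA and mixed with that sample, which were incubated with 200 nmole of a random double-stranded 16-mer DNA library in Tris/NaCl/DTT/glycerol buffer at room temperature for 30 min. After washing, the pools were crosslinked with 0.1% formaldehyde, proximity-ligated with BsaI/T4 ligase for 1 h at 37 °C, PCR-amplified and sequenced on an Illumina NextSeq500.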
# [2] = biological target: ETV5 (Homo sapiens, UniProt P41161 1-510); settings: protein: recombinant; tags: N-terminal GST; dsDNA, one strand shown
# Chain of ETV5 (P41161 whole entry): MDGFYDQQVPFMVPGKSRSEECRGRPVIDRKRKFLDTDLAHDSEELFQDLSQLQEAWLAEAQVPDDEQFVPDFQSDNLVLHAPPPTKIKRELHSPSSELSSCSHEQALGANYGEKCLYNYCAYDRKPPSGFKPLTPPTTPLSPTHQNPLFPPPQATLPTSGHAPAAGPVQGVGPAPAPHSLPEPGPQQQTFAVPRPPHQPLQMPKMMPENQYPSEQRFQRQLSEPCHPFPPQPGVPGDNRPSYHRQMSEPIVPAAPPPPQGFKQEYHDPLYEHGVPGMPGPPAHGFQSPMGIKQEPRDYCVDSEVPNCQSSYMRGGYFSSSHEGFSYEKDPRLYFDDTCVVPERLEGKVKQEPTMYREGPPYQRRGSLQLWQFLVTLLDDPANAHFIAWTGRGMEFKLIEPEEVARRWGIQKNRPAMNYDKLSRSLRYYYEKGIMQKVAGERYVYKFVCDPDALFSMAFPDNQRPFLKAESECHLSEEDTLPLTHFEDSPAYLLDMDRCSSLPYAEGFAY
# Summary of the method: as §1
# [3] = biological target: HSF1 (Homo sapiens, UniProt Q00613 1-529); settings: protein: recombinant; tags: N-terminal GST; chain copies: 3; dsDNA, one strand shown
# Chain of HSF1 (Q00613 whole entry): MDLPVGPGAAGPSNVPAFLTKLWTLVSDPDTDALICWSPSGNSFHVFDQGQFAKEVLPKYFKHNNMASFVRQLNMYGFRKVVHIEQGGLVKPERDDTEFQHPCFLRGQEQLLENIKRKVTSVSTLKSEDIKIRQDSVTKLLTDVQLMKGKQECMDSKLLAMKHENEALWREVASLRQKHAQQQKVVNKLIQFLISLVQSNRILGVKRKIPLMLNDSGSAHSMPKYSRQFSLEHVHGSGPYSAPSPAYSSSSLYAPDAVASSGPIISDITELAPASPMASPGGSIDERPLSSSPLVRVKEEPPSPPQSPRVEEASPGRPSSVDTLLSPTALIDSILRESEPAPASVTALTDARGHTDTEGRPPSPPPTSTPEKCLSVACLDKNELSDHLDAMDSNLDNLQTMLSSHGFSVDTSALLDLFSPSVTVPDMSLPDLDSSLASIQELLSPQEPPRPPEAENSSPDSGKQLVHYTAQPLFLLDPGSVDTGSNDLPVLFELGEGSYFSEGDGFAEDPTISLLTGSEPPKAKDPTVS
# Summary of the method: as §1
# [4] = biological target: T2, SPIC (Homo sapiens, UniProt Q8N5J4 1-248); settings: protein: recombinant; tags: N-terminal GST; dsDNA, one strand shown
# T2 sequence: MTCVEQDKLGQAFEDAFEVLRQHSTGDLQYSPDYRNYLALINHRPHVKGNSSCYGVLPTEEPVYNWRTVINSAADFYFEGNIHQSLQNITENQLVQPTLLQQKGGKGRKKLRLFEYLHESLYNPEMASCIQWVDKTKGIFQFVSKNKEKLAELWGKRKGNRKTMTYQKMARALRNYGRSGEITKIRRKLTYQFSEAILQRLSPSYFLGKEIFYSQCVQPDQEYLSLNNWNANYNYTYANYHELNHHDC
# Summary of the method: as §1
# [5] = biological target: ELF4 (Homo sapiens, UniProt Q99607 1-663); settings: protein: recombinant; tags: N-terminal GST; dsDNA, one strand shown
# Chain of ELF4 (Q99607 whole entry): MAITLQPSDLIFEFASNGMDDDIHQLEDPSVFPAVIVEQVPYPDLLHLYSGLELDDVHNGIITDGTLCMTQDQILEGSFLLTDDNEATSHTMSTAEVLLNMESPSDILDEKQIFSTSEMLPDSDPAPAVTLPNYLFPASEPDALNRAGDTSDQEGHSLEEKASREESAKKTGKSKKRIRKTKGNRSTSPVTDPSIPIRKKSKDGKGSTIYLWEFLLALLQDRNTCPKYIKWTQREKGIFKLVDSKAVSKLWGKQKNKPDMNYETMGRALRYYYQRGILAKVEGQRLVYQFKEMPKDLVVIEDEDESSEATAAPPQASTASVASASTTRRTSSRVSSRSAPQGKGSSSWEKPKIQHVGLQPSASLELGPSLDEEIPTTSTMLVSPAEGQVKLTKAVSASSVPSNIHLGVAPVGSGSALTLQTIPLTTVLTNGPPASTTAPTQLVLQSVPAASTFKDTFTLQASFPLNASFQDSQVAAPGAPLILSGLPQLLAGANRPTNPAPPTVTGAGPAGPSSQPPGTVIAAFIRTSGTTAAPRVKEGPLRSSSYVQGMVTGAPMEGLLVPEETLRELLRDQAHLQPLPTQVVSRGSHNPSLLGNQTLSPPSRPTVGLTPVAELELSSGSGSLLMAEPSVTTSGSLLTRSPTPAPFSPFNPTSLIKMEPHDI
# Summary of the method: as §1
# [6] = biological target: T3, ELK4 (Homo sapiens, UniProt P28324-2 1-405); settings: protein: recombinant; tags: N-terminal GST; dsDNA, one strand shown
# T3 sequence: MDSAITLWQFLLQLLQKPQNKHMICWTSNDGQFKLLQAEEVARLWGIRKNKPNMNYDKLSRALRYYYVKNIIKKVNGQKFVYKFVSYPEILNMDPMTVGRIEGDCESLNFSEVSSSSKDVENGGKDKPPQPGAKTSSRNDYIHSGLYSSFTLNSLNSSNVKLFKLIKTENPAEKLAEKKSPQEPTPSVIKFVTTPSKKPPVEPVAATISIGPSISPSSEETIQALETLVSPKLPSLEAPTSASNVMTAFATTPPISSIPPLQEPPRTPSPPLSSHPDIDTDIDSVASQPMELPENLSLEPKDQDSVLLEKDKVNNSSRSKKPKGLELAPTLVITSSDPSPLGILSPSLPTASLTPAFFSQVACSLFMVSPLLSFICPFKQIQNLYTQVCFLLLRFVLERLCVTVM
# Summary of the method: as §1
# [7] = biological target: T4, ETV2 (Homo sapiens, UniProt O00321 1-342); settings: protein: recombinant; tags: N-terminal GST; dsDNA, one strand shown
# T4 sequence: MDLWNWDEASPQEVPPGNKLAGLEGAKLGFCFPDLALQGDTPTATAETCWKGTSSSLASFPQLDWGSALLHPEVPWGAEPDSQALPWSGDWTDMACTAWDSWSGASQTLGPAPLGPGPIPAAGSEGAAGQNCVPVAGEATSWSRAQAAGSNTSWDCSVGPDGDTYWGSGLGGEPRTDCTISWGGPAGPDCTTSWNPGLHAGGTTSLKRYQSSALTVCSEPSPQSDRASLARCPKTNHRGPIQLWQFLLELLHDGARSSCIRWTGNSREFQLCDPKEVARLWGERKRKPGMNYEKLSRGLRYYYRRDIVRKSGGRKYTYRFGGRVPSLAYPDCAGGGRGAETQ
# Summary of the method: as §1
# [8] = biological target: CRX (Homo sapiens, UniProt O43186 1-299); settings: protein: recombinant; tags: N-terminal GST; dsDNA, one strand shown
# Chain of CRX (O43186 whole entry): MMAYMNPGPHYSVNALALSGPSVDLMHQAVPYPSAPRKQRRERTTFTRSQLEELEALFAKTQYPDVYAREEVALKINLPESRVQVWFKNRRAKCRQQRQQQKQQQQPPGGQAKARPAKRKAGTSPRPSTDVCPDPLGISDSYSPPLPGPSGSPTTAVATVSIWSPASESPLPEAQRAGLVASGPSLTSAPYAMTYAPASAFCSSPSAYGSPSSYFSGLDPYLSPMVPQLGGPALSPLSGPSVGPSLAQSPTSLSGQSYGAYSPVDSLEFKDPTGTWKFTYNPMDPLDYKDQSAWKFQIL
# Summary of the method: as §1
# [9] = biological target: ETV1 (Homo sapiens, UniProt P50549 1-477); settings: protein: recombinant; tags: N-terminal GST; dsDNA, one strand shown
# Chain of ETV1 (P50549 whole entry): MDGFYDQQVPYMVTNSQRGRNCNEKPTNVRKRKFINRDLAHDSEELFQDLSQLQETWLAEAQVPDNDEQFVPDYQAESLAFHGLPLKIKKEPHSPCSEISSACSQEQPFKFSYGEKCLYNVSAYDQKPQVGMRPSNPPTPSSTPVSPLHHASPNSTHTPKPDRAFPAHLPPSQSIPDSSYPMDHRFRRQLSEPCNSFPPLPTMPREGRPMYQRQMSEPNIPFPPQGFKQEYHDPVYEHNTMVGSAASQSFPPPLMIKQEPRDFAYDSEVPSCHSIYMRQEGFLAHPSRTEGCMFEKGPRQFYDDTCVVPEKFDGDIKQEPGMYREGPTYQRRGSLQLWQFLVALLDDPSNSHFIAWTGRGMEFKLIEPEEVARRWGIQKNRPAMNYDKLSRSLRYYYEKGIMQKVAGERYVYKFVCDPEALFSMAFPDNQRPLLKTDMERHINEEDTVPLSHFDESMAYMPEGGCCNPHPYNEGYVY
# Summary of the method: as §1
# [10] = biological target: T5, ERF (Homo sapiens, UniProt P50548 1-548); settings: protein: recombinant; tags: N-terminal GST; dsDNA, one strand shown
# T5 sequence: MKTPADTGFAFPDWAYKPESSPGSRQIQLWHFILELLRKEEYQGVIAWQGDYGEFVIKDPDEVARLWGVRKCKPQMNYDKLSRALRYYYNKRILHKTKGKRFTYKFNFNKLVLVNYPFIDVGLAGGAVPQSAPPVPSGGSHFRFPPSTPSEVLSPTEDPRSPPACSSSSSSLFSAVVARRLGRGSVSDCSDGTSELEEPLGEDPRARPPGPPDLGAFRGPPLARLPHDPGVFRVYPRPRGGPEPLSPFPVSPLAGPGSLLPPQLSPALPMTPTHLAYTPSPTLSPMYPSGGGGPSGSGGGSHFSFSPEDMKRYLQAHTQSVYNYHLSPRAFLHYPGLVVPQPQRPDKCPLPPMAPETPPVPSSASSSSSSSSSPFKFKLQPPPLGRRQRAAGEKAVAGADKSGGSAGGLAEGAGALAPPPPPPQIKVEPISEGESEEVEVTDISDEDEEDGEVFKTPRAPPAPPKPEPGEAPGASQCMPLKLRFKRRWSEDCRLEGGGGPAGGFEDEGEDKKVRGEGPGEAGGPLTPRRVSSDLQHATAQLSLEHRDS
# Summary of the method: as §1
# [11] = biological target: T6, ETV3L (Homo sapiens, UniProt Q6ZN32 1-361); settings: protein: recombinant; tags: N-terminal GST; dsDNA, one strand shown
# T6 sequence: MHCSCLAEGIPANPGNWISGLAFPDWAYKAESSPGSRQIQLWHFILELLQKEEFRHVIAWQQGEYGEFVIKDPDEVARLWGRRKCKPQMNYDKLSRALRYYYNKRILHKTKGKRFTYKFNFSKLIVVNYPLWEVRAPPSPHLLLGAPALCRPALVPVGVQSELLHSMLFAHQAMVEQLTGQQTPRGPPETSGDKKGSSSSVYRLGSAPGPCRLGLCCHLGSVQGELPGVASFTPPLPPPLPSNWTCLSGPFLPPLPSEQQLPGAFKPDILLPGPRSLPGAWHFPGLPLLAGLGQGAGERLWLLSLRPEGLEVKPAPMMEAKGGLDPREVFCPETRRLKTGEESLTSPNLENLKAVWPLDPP
# Summary of the method: as §1
# [12] = biological target: T7, ETS2 (Homo sapiens, UniProt P15036 1-469); settings: protein: recombinant; tags: N-terminal GST; dsDNA, one strand shown
# T7 sequence: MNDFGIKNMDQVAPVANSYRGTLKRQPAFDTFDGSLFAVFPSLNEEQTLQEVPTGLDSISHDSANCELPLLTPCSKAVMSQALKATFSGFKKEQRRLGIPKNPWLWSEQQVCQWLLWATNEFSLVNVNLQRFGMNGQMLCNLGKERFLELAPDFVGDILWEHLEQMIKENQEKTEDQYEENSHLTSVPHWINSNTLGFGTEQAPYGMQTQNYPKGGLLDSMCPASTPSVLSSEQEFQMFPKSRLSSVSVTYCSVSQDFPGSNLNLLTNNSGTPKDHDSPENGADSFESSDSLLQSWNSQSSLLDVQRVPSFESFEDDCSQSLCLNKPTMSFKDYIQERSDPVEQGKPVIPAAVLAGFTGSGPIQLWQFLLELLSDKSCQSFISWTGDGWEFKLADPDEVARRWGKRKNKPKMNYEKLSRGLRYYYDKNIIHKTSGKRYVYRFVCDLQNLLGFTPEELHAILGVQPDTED
# Summary of the method: as §1
# [13] = biological target: T8, SPDEF (Homo sapiens, UniProt O95238 1-335); settings: protein: recombinant; tags: N-terminal GST; dsDNA, one strand shown
# T8 sequence: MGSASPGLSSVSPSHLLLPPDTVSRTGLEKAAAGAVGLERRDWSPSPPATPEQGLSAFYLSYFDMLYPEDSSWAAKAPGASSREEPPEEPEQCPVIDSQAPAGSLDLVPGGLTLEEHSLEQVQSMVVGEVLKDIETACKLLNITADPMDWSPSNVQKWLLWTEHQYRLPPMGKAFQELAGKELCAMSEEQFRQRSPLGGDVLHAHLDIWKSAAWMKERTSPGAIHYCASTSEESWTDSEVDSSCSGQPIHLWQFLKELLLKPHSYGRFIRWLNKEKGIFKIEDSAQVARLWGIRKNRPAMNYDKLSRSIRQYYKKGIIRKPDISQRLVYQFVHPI
# Summary of the method: as §1
# [14] = biological target: T9, ETV7 (Homo sapiens, UniProt Q9Y603 1-341); settings: protein: recombinant; tags: N-terminal GST; dsDNA, one strand shown
# T9 sequence: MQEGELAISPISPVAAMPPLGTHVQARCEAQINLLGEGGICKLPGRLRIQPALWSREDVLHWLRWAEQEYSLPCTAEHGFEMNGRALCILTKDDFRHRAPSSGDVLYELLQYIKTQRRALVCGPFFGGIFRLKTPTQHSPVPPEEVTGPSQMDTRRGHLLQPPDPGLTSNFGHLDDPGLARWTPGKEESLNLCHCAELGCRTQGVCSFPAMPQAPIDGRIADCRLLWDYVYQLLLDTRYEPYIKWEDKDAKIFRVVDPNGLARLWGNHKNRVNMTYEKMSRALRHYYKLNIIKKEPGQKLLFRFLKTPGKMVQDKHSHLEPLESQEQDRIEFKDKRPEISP
# Summary of the method: as §1
# [15] = biological target: T10, ELF5 (Homo sapiens, UniProt Q9UKW6-2 1-255); settings: protein: recombinant; tags: N-terminal GST; dsDNA, one strand shown
# T10 sequence: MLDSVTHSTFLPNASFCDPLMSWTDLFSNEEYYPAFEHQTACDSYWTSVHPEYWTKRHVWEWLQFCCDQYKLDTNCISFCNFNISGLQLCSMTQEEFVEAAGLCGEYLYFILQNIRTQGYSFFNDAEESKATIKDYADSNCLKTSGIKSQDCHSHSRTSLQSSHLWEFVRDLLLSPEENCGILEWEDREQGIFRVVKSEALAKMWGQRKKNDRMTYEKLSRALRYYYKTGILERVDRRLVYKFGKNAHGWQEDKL
# Summary of the method: as §1
# [16] = biological target: T11, ETV3 (Homo sapiens, UniProt P41162-2 1-143); settings: protein: recombinant; tags: N-terminal GST; dsDNA, one strand shown
# T11 sequence: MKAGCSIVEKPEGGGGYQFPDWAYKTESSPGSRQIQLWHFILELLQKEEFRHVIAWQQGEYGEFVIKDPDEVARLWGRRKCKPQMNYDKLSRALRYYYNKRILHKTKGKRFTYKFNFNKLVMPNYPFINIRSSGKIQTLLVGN
# Summary of the method: as §1
# [17] = biological target: ETV6 (Homo sapiens, UniProt P41212 1-452); settings: protein: recombinant; tags: N-terminal GST; dsDNA, one strand shown
# Chain of ETV6 (P41212 whole entry): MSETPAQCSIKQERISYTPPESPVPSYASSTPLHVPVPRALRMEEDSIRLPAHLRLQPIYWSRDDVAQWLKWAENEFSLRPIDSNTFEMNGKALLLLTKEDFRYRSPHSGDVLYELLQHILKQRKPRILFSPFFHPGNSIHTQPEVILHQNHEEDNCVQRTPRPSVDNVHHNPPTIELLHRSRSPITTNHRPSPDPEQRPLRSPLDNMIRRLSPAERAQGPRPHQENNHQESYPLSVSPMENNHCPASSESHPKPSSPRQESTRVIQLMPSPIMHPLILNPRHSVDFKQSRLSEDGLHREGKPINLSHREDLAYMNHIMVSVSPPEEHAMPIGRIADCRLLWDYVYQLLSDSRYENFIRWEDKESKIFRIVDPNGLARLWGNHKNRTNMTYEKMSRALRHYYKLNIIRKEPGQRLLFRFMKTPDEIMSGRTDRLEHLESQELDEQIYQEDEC
# Summary of the method: as §1
sequence,measurement,setting,value
TTTTAG,binding signal,[1],"1.14 fold enrichment (6-mer frequency, TF over GST control)"
same,binding signal,[2],"1.09 fold enrichment (6-mer frequency, TF over GST control)"
same,binding signal,[3],"1.19 fold enrichment (6-mer frequency, TF over GST control)"
same,binding signal,[4],"1.13 fold enrichment (6-mer frequency, TF over GST control)"
same,binding signal,[5],"1.24 fold enrichment (6-mer frequency, TF over GST control)"
same,binding signal,[6],"1.1 fold enrichment (6-mer frequency, TF over GST control)"
same,binding signal,[7],"1.13 fold enrichment (6-mer frequency, TF over GST control)"
same,binding signal,[8],"1.48 fold enrichment (6-mer frequency, TF over GST control)"
same,binding signal,[9],"1.19 fold enrichment (6-mer frequency, TF over GST control)"
same,binding signal,[10],"1.26 fold enrichment (6-mer frequency, TF over GST control)"
same,binding signal,[11],"1.26 fold enrichment (6-mer frequency, TF over GST control)"
same,binding signal,[12],"1.2 fold enrichment (6-mer frequency, TF over GST control)"
same,binding signal,[13],"1.12 fold enrichment (6-mer frequency, TF over GST control)"
same,binding signal,[14],"1.24 fold enrichment (6-mer frequency, TF over GST control)"
same,binding signal,[15],"1.06 fold enrichment (6-mer frequency, TF over GST control)"
same,binding signal,[16],"1.21 fold enrichment (6-mer frequency, TF over GST control)"
same,binding signal,[17],"1.19 fold enrichment (6-mer frequency, TF over GST control)"

# — article PMC7862700, “An all-to-all approach to the identification of sequence-specific readers for epigenetic DNA modifications on cytosine”
